By inhibition is commonly meant the change of the read-out against control, counted positive when it falls.

Each structure is given as a SMILES string. Calls of active or inactive are those of the source.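 Rule for the calls, unless noted: active = visual image review flags a hit and inhibition of aggregation exceeds 20%; inconclusive = visual hit but inhibition at or below 20%; inactive = no hit on visual image review.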

The source of these data is PubChem BioAssay.

Test [1] in a line: inhibitors of TNFa-induced NFkB p65 translocation, primary screen, imaging, HUVEC, MLSMR starter and 10KST1 sets (AID 438;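 active = inhibition above 20% together with a positive visual image hit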;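 note: compound added about 3h40 before a 20 min TNFalpha stimulation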;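 for inhibition: signal is the nuclear over cytoplasmic p65 intensity ratio per well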). The note with it: HUVEC TNFa-induced p65 nuclear translocation; cell count: measured here: nuclei count (cytotoxicity indicator), at 2.08 µM; inhibition: at 2 µM, stronger effect = higher value, 0% TNFa-plus-vehicle, 100% no-TNFa wells.
Test [2] in a line: reduction of polyQ htt aggregates in cells – imaging, exon1htt(103Q)mCFP cells, high-content imaging, primary screen (AID 483).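 For nuclei count: percent of the per-plate median nuclei count of sample wells.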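 Note: compound exposure lasted 3 days before fixation.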 Particulars: exon1htt(103Q)mCFP cell line, aggregate imaging, at 2 µM; inhibition of aggregation: stronger effect = higher value; nuclei count: measured here: cell count, toxicity.
Test [3] can be described thus: endothelial E-selectin expression blockers – imaging, HUVEC, immunofluorescence, MLSMR starter and 10KST1 sets, primary screen (AID 487;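 active = visually confirmed hit in the image check and inhibition above 20%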;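 for inhibition: signal is fraction of cell area covered by stained E-selectin grains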;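 for nuclei count: 100% = median nuclei count of all wells on the same plate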). The note with it: HUVEC TNFalpha-induced E-selectin immunofluorescence imaging, at 2 µM; inhibition: stronger effect = higher value; nuclei count: measured here: cell number, toxicity.
For test [4], the target named is Voltage-gated potassium channel subunit beta-2 (Rattus norvegicus) (UniProt P62483). Description: inhibitors of rat Kvbeta2 reductase activity – biochemical, NADPH fluorescence, primary screen (AID 622;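 active = fluorescence slope higher than the sample average by over 3 SD, cut at about -0.22 in these data, passing the limit was not always enough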;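 note: slope of raw intensity against log time taken from 70 to 1610 s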). The note with it: recombinant KvBeta, 4-cyanobenzaldehyde reduction, at 10 µM, stronger effect = higher value.
Test [5] has the same target. Description: enhancers of rat Kvbeta2 NADPH turnover – biochemical, NADPH fluorescence, primary screen (AID 623;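 active = NADPH fluorescence slope more negative than the mean of all samples by about 3 SD, 99.7% confidence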;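 note: fluorescence intensity change per second fitted from 20 to 320 s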). Particulars: Recombinant KvBeta, NADPH fluorescence decrease slope, 10 min; at 10 µM; stronger effect = lower value.
Test [6] concerns the target Alpha-2C adrenergic receptor (Homo sapiens) (UniProt P18825). Description: compounds altering alpha2C-coupled GIRK flux – cell-based, HEK293 alpha2C/GIRK1/2, thallium flux, primary screen (AID 624;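 active = fluorescence slope after compound addition differing from the mean of all screened samples at 99.7% confidence, in either direction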;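 note: slope of fluorescence ratio to pre-addition baseline per second over 15 to 24 s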). The note with it: thallium flux BTC fluorescence, at 10 µM, actives lie on both sides.
Test [7] is described as follows: blockers of RIG-like receptor reporter activation – cell-based, Sendai virus stimulus, luciferase, 10K MLSCN set, TLR/RLR signaling modifier project, primary screen (AID 602276;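 active = inhibition at or above 50% at 10 µM; inactive = inhibition below 50%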;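 note: firefly luciferase from ISG56 promoter only with Renilla not read in this screen; 0% = Sendai virus plus DMSO and 100% = medium plus DMSO without virus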). The note with it: HEK293 RL24 IRF3 luciferase reporter, at 10 µM, stronger effect = higher value. For orientation: Reporter assays use an easily measured gene product as a stand-in for the process of interest.

Test [8] can be described thus: TLR3 IRF3 reporter activation blockers – cell-based, poly I:C stimulus, luciferase, 10K MLSCN set, primary screen (AID 602277;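 active = inhibition of the reporter signal at or above 50%; inactive = inhibition below 50%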). Particulars: HEK293-TLR3 RL24 IRF3 luciferase reporter, at 10 µM, stronger effect = higher value.

Sequence of Alpha-2C adrenergic receptor (Homo sapiens) (P18825 whole entry, looked up): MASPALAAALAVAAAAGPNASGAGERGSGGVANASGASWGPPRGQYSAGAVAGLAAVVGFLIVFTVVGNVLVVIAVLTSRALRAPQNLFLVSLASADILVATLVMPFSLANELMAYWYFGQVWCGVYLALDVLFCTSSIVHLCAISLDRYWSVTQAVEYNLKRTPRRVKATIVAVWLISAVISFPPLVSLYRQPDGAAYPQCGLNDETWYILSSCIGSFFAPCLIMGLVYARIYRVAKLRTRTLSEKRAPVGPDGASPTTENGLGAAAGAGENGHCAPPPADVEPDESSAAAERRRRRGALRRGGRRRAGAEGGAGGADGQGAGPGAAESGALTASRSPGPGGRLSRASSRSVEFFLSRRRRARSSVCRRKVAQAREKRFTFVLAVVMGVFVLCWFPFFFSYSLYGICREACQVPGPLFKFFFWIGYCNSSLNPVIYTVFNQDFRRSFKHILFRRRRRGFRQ
Sequence of Voltage-gated potassium channel subunit beta-2 (Rattus norvegicus) (P62483 whole entry, looked up): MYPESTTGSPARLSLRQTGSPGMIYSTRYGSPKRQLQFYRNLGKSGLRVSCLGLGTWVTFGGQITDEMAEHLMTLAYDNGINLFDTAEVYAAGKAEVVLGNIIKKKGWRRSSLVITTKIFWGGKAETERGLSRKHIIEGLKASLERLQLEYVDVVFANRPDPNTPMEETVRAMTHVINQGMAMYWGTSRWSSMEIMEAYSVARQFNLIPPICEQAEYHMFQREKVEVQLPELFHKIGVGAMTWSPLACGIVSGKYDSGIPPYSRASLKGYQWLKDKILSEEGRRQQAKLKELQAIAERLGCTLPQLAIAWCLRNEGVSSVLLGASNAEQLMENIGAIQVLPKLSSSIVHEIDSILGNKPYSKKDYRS

On to `Cc1cc(NC(c2cccnc2)c2c(C)[nH]c3ccccc23)no1` (centres undefined), for which the cell count in test [1] turned out to be 514. Besides, the inhibition was 2.5% (inactive) in test [1], -105% (inactive) in test [3], 17.8% (inactive) in test [7] and 28.6% (inactive) in test [8]. Besides, the inhibition of aggregation in test [2] is 7.6% (inactive). In addition, the nuclei count in test [2] came out at 112%; in test [3], 135%. For the same molecule, the fluorescence slope in test [4] was -0.596 (inactive). For the same molecule, in test [5], the NADPH fluorescence slope was -4.4e-05 (inactive). Further, the slope in test [6] was 0.00254 (inactive).
Take `CCn1c(SCC(=O)c2ccc(Cl)cc2)nnc1-c1ccoc1C`: the cell count in test [1] came out at 352. In addition, the inhibition in test [1] was 0.2% (inactive); in test [3], -69.1% (inactive); in test [7], 3.62% (inactive); in test [8], 5.26% (inactive). Also, the inhibition of aggregation in test [2] is -24% (inactive). Further, the nuclei count in test [2] was 110%; in test [3], 108%. Moreover, the fluorescence slope in test [4] is -0.503 (inactive). In addition, the NADPH fluorescence slope in test [5] was -6.2e-05 (inactive). Also, the slope in test [6] is 0.00727 (inactive).
In the case of `Cc1ccc(C(=O)OCC(=O)Nc2ccc3c(c2)OCO3)o1`, the cell count in test [1] was found to be 429. Further, the inhibition in test [1] was 14.6% (inactive); in test [3], 8.1% (inactive); in test [7], -15.7% (inactive); in test [8] it was -12.9% (inactive). In addition, in test [2], the inhibition of aggregation was 17.6% (inactive). Further, the nuclei count in test [2] turned out to be 99.5%; in test [3], 112%. Further, the fluorescence slope in test [4] was -0.595 (inactive). Further, the NADPH fluorescence slope in test [5] was -5.5e-05 (inactive). For the same molecule, the slope in test [6] is 0.00785 (inactive).
Take `Fc1cccc(-c2cc3nc4c(c(N5CCN(c6cnccn6)CC5)n3n2)CCCC4)c1`: the cell count in test [1] came to 468. Besides, the inhibition is -3.1% (inactive) in test [1], -80.1% (inactive) in test [3], -15.7% (inactive) in test [7] and -16.1% (inactive) in test [8]. Moreover, the inhibition of aggregation in test [2] is -5.2% (inactive). Moreover, the nuclei count was 101% in test [2] and 100% in test [3]. Moreover, the fluorescence slope in test [4] was -0.622 (inactive). Besides, in test [5], the NADPH fluorescence slope is -2.7e-05 (inactive). In addition, the slope in test [6] is 0.00757 (inactive).
Consider `Cc1cc(C)n2c(SCC(=O)Nc3cc(C)on3)nnc2n1`, for which the cell count in test [1] is 335. Besides, the inhibition in test [1] was -14.1% (inactive); in test [3], 3.6% (inactive); in test [7], 11% (inactive); in test [8] it was 22.4% (inactive). For the same molecule, the inhibition of aggregation in test [2] is 2.1% (inactive). Moreover, the nuclei count in test [2] was 71.2%; in test [3], 100%. The fluorescence slope in test [4] was -0.555 (inactive). For the same molecule, the NADPH fluorescence slope in test [5] was -2.2e-05 (inactive). The slope in test [6] is 0.00561 (inactive).
Take `Cc1cc(=O)oc2cc(OCC(=O)OCC(=O)N3CCc4ccccc43)ccc12`: the cell count in test [1] was 358. The inhibition in test [1] was 4.7% (inactive); in test [3], -44.9% (inactive); in test [7], 11% (inactive); in test [8] it was 16.2% (inactive). In addition, the inhibition of aggregation in test [2] was -5% (inactive). For the same molecule, the nuclei count was 88.9% in test [2] and 103% in test [3]. The fluorescence slope in test [4] is -0.331 (inactive). Also, the NADPH fluorescence slope in test [5] was -5.7e-05 (inactive). Besides, in test [6], the slope was 0.00553 (inactive).
On to `Cn1c(=O)[nH]c(=O)c2c1nc(N1CCCCCC1)n2CCCSc1nc2ccccc2o1`, for which the cell count in test [1] is 256. The inhibition in test [1] is 4.7% (inactive); in test [3] it was -64.8% (inactive); in test [7], 14.2% (inactive); in test [8], 9.47% (inactive). In test [2], the inhibition of aggregation was -1.5% (inactive). For the same molecule, the nuclei count in test [2] turned out to be 102%; in test [3], 98.7%. In addition, the fluorescence slope in test [4] is -0.609 (inactive). For the same molecule, the NADPH fluorescence slope in test [5] is -4.5e-05 (inactive). For the same molecule, in test [6], the slope is 0.00527 (inactive).
In the case of `Cc1nc(C)c2c(c1C(F)(F)F)-c1ccccc1C2(F)F`, the cell count in test [1] is 397. Also, the inhibition in test [1] is 3.9% (inactive); in test [3], -30.7% (inactive); in test [7], -9.52% (inactive); in test [8], 98.9% (active). Besides, in test [2], the inhibition of aggregation is -0.1% (inactive). Also, the figures for the nuclei count in test [2] and in test [3] were 108% and 107%, respectively. In addition, the fluorescence slope in test [4] was -0.454 (inactive). The NADPH fluorescence slope in test [5] is -8.2e-06 (inactive). In addition, the slope in test [6] is 0.00655 (inactive).
Consider `Cc1ccnc(NS(=O)(=O)c2ccc(NC(=O)Cc3cccs3)cc2)n1`, for which the cell count in test [1] is 301. For the same molecule, the inhibition in test [1] is 6.3% (inactive); in test [3] it was -83.5% (inactive); in test [7], -4.32% (inactive); in test [8] it was -12.1% (inactive). Further, the inhibition of aggregation in test [2] is 0.7% (inactive). In addition, the nuclei count in test [2] turned out to be 67%; in test [3], 104%. Further, in test [4], the fluorescence slope was -0.408 (inactive). Further, the NADPH fluorescence slope in test [5] is 6.5e-05 (inactive). Besides, the slope in test [6] is 0.00546 (inactive).
Consider `O=c1c2ccccc2nc(SCc2cn3ccsc3n2)n1-c1ccc(F)cc1`, for which the cell count in test [1] stood at 607. The inhibition is 6.1% (inactive) in test [1], 59.6% (active) in test [3], 23.9% (inactive) in test [7] and 22.8% (inactive) in test [8]. In test [2], the inhibition of aggregation is 9% (inactive). The nuclei count in test [2] amounted to 103%; in test [3], 71.6%. For the same molecule, the fluorescence slope in test [4] was -0.626 (inactive). In addition, the NADPH fluorescence slope in test [5] was 1.8e-05 (inactive). In addition, the slope in test [6] was 0.00521 (inactive).
As to `O=C(NCc1ccc2c(c1)OCO2)C1CCC(CNc2c(N3CCCCC3)c(=O)c2=O)CC1` (centres undefined), in test [1], the cell count was 579. Also, the inhibition was 6.8% (inactive) in test [1], 11.9% (inactive) in test [3], 7.38% (inactive) in test [7] and 24.7% (inactive) in test [8]. The inhibition of aggregation in test [2] is 2.3% (inactive). Further, the nuclei count was found to be 109% in test [2] and 104% in test [3]. Further, in test [4], the fluorescence slope is -0.595 (inactive). Further, in test [5], the NADPH fluorescence slope was -4.4e-05 (inactive). The slope in test [6] is 0.00656 (inactive).
Turning to `O=C(CNS(=O)(=O)c1ccccc1)NCc1ccccn1`, in test [1], the cell count was 707. For the same molecule, the inhibition in test [1] is -2.1% (inactive); in test [3] it was -25.5% (inactive); in test [7], 20.5% (inactive); in test [8], 16.3% (inactive). In addition, the inhibition of aggregation in test [2] is -10.6% (inactive). Besides, the values for the nuclei count in test [2] and in test [3] were 106% and 113%, respectively. Also, the fluorescence slope in test [4] was -0.517 (inactive). For the same molecule, the NADPH fluorescence slope in test [5] was -1.9e-05 (inactive). Besides, the slope in test [6] was 0.00515 (inactive).
For the molecule `CCOc1cccc(-c2nnc3n2N=C(c2cc(OC)ccc2OC)CS3)c1`, the cell count in test [1] was 404. Besides, the inhibition was 15.8% (inactive) in test [1], -56.6% (inactive) in test [3], 19.6% (inactive) in test [7] and 56.7% (active) in test [8]. In addition, the inhibition of aggregation in test [2] is -30.5% (inactive). The nuclei count in test [2] was found to be 10.2%; in test [3], 111%. Also, the fluorescence slope in test [4] was -0.376 (inactive). Besides, the NADPH fluorescence slope in test [5] is -2.7e-06 (inactive). Besides, the slope in test [6] is 0.00667 (inactive).
As to `CN(CC(=O)Nc1sccc1C#N)C1CCCCC1`, the cell count in test [1] was found to be 723. Further, the inhibition in test [1] was -7.3% (inactive); in test [3], -27.2% (inactive); in test [7], -14.2% (inactive); in test [8] it was 99.3% (active). Also, in test [2], the inhibition of aggregation was -178% (inactive). The nuclei count in test [2] was determined as 7.1%; in test [3], 125%. Also, in test [4], the fluorescence slope was -0.42 (inactive). Further, the NADPH fluorescence slope in test [5] is -1.4e-05 (inactive). For the same molecule, in test [6], the slope was 0.00552 (inactive).
